Sampled rows, rich in hits. Any-hit rate of the full collection: about 10%.
Lamin A splicing: modulators of lamin A splicing. Potency, µM (highest dose often 46.1 µM), for inactives: at the top dose ratio change, negative = inhibition, actives largely listed as inhibitors. 0.01% of 200,000 active. HeLa LMNA splicing GFP/RFP minigene ratio, 48 h; active means well fitted inhibition curve with a large enough effect in the signal ratio, with a control signal flat, not every such curve was filed as active; inconclusive means small, poorly fitted or top-dose-only effect, or effect the other way, or a change in a side signal; the % refers to the signal ratio; further: potency means the concentration at half of the fitted maximal effect
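Read-out is the ratio of GFP to DsRed2 object intensity, acquired by 488 nm laser-scanning cytometry on HeLa lamin A-EGFP minigene reporter cells. Compound incubation 48 hrs at 37 °C in Opti-MEM with 2% FBS; DMSO 0.5% final.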
KinaseGlo FLuc: blocks Kinase-Glo luciferase, a counter-screen artifact; Q27757; Kinase-Glo luciferase, ATP luminescence, 8 min; Potency, µM (series often up to 38.3 µM), for the others: top-dose activity change, negative = inhibition, most hits filed as inhibitors; 0.28% of 200,000 active; active means well fitted inhibition curve with a large enough effect; inconclusive means small, poorly fitted or top-dose-only effect; further: potency means the concentration at half of the fitted maximal effect; nearly all actives have a fitted effect of over 60% in size
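Compounds were added to a substrate mix at pH 7.2 (50 mM imidazole, 10 uM ATP, within the enzyme's linear range), followed by Kinase-Glo detection reagent; luminescence was measured after 8 minutes at ambient temperature.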
HPGD block: blocks human HPGD enzyme activity | AID 894 | 4.3% of 150,000 active | purified HPGD, NADH fluorescence kinetic, PGE2 substrate | Potency, µM, without a hit: at the top dose activity change, negative = inhibition, actives largely listed as inhibitors; further: potency means the concentration at half of the fitted maximal effect
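NADH formation kinetics: reaction with 30 uM PGE2 and 1 mM NAD+ (final), 20 nM enzyme, Tris-HCl pH 8 with Tween 20, after 15 min compound preincubation at room temperature. Fluorescence change, last versus first of five reads.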
PNC assembly inh: blocks assembly of the perinucleolar compartment; PC3M PTB-GFP, PNC prevalence imaging, 16 h; hits give low values; activity change (PNC), negative = inhibition, % at 10 µM; 3.1% of 140,000 active;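 active means readout at or below -70, meaning at least 70% loss of cells showing the perinucleolar compartment, a nuclear body marking cancer cells; inconclusive means readout between -30 and a set limit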;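 further: plate controls were DMSO wells for no effect and camptothecin positive control wells for full effect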
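Read-out is percentage of cells bearing a perinucleolar compartment, from automated 20x imaging of fixed, Hoechst-stained PC3M PTB-GFP cells. Cells were seeded 4 h, then exposed 16 h to compound (23 nl of library stock) in duplicate plates.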
IMPase cell inh: IMPase inhibition in cells | P97697 | 120,000 tested, under 10 active | inhibition (IP1 accumulation), % at 46.1 µM | CHO-M1 cells, IP1 accumulation, HTRF TR-FRET ratio; active means well fitted curve in the direction sought with a large enough effect in the signal ratio, not every such curve was filed as active; inconclusive means small, poorly fitted or top-dose-only effect, or a change in a side signal; inactive means no such curve, though single readings can be large or run the other way; the % refers to the signal ratio;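 further: cells stimulated with carbachol in lithium chloride buffer; plate controls were DMSO basal wells for no effect and reference inhibitor wells for full effect; higher means more IMPase inhibition seen as more IP1 and lower FRET ratio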
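Elevated IP1 in lysates lowers TR-FRET signal (665/620 ratio and 620 channel reported). Cells were CHO-M1, given carbachol (50 uM as added) plus 50mM LiCl, pH 7.4, 30 min, 37C; compounds titrated up to 46 uM; AC50 by Hill equation.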
ALDH1A1 inh: ALDH1A1 (human) enzyme inhibition. Purified ALDH1A1, NADH fluorescence, propionaldehyde substrate. P00352. 7.3% of 220,000 active. Potency, µM (series often up to 75.3 µM), for the others: top-dose activity, negative = inhibition, actives largely listed as inhibitors;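 further: potency means the concentration at half of the fitted maximal effect; plate controls were no enzyme wells and a reference inhibitor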
Target sequence (P00352 whole entry, looked up): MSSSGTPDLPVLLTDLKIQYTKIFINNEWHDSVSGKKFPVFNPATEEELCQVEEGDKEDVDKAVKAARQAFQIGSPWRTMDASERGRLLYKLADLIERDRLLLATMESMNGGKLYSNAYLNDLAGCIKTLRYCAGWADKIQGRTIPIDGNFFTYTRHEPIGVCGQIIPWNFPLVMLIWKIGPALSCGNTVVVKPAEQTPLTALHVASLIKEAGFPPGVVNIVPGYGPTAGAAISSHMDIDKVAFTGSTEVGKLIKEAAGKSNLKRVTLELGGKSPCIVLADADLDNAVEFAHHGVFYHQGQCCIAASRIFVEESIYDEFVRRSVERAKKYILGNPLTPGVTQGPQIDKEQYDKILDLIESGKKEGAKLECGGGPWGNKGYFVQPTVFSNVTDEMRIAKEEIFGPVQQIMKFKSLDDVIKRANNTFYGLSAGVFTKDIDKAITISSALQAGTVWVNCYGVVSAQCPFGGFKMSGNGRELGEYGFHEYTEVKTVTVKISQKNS
An asterisk follows results filed as active; u = inconclusive; x = not tested or not shown; ! = not confirmed by another sample; [ ] = remark or other dose. Unless noted, the call rests on the fitted dose curve; in most records, active means well fitted inhibition curve with a large enough effect (not every such curve was filed as active); inconclusive means small, poorly fitted or top-dose-only effect, or another doubt; inactive means no such curve, though single readings can be large or run the other way. Unless noted, on the % scale 0 is the no-effect control and ±100 the full control effect.

SMILES | Lamin A splicing | KinaseGlo FLuc | HPGD block | PNC assembly inh | IMPase cell inh | ALDH1A1 inh
Cc1ccc([N+](=O)[O-])cc1NC(=O)CN1CCCCC1 | 11%[0.0737 µM] | -1% | -2% | -25 | 2 | 3%
Cc1cc(C)cc(NC(=O)CSc2nnc(-c3cc4occc4n3C)n2-c2ccccc2C)c1 | -1%[46 µM] | x | x | x | x | x
C/C(=N\NC(=O)c1ccc(CN(C)S(=O)(=O)c2ccc(C)cc2)cc1)c1ccc(OC(F)F)cc1 | u | x | x | 5 | 1 | 25µM*
Cc1cccn2c(=O)c(/C=C(\C#N)S(=O)(=O)c3ccccc3)c(N3CCN(C)CC3)nc12 | 1% | -3% | -17% | u | 2 | 11µM*
CC(NC(=O)CCCN1C(=O)c2ccccc2C1=O)c1ccc2c(c1)CCCC2 (centres undefined) | -9% | -4% | -11% | u | 0 | u
O=C(CN1CCN(c2ccccn2)CC1)Nc1ccc(Oc2ccccc2)cc1 | -9% | -7% | 6% | -27 | -6 | 25µM*
Cn1c(-c2ccc(F)cc2)cnc1NCc1cccc(F)c1 | -1% | -3% | 16µM* | 65 | 10 | 6.3µM*
CC(C)(C)n1nnnc1C(c1ccc(C(F)(F)F)cc1)N(Cc1ccc(F)cc1)Cc1ccco1 (centres undefined) | u | 1% | -10% | -119* | 8 | 3%
N#C/C(=N\Nc1cccc([N+](=O)[O-])c1)C(=O)c1ccc(Br)cc1 | x | -3% | x | x | x | 22µM*
Cc1cccc(NC(=S)N/C(=N/S(=O)(=O)c2ccccc2)c2ccccc2)c1 | -3% | 3% | u | -24 | -7 | 22µM*
NS(=O)(=O)c1ccc(NC(=O)C2C3C=CC(C3)C2C(=O)O)cc1 (centres undefined) | 18%[46 µM] | 4% | x | x | x | u
COc1ccc(Cn2nnnc2CN(Cc2cc3ccc(C)cc3[nH]c2=O)C2CCCC2)cc1 | u | -4% | -5% | 22 | -2 | 22µM*
O=[N+]([O-])c1ccc(N/N=C/c2ccc[nH]2)cc1 | u | u | 14µM* | -97* | x | 2%
COc1ccc(N2CCN(c3ncnc4onc(C)c34)CC2)cc1 | -10%[46 µM] | x | x | x | x | x
COc1cccc(NC(=O)CSc2nnc(Cc3cccn3C)n2-c2ccc(F)cc2)c1 | -12% | -2% | -22% | -18 | 5 | 14µM*
COc1cc(SC)ccc1C(=O)OCC(=O)NC1CCCCC1 | 18%[46 µM] | 0% | x | x | x | -9%
Cc1nc(-c2cnn(-c3ccccc3)c2)c2cc(C)oc2n1 | -2% | -2% | u | u | 7 | u
COc1cc(N=c2ssnc2Cl)cc(OC)c1 | 9% | -8% | 0.63µM* | u | -6 | 0.32µM*
Cc1cc(Br)cc(C)c1OCC(=O)Nc1ccc(S(=O)(=O)Nc2ncccn2)cc1 | x | x | x | x | 11 | x
CCOC(=O)CNC(=O)C1c2ccccc2C(=O)N(c2ccc(OC)cc2)C1c1ccc(OC)cc1 (centres undefined) | 10% | 0% | -15% | -28 | 0 | 28µM*
COC(=O)c1ccc(NC(=O)CSc2n[nH]c(CC(C)C)n2)cc1 | x | x | x | x | 0 | x
CCOC(=O)CSc1nc(N)c(C#N)c(-c2ccc(OC)cc2)c1C#N | -3% | x | x | 34 | u | u
CC(=O)n1c2ccccc2c2c1c1ccccc1n2C | u | 1% | u | 21 | -2 | u
CCOc1ccc(C(=O)CSc2nnc3cc(C)c4ccccc4n23)cc1 | 27%[46 µM] | x | x | x | x | x
O=C(c1cccnc1)N1CCN(S(=O)(=O)c2ccc(S(=O)(=O)N3CCCC3)cc2)CC1 | 3% | 6% | 3% | u | -1 | -14%
SMILES | Lamin A splicing | KinaseGlo FLuc | HPGD block | PNC assembly inh | IMPase cell inh | ALDH1A1 inh
CCCCCOC(=O)c1[nH]c2c(c1C)C(=O)CC(c1ccco1)C2 (centres undefined) | u | 0% | -8% | -29 | x | 28µM*
CC(=O)NC1=NC(=O)/C(=C/c2cn(C(C)=O)nc2-c2ccccc2)S1 | u | -3% | x | x | x | 10µM*
COC(=O)Nc1nc(-c2ccccc2)c(C(=O)c2ccccc2)s1 | u | -2% | -17% | -98* | 2 | 1%
Cc1ccc2[nH]c(C)cc(=S)c2c1 | x | -3% | x | x | x | 18µM*
CN(C)C(=O)c1ccc(-c2cncnc2NCc2cccnc2)cc1 | 1% | x | x | x | x | u
O=C(Nc1ccc(S(=O)(=O)N2CCOCC2)cc1)c1ccc2c(c1)S(=O)(=O)c1ccccc1C2=O | 3%[46 µM] | 0% | x | x | x | 13%
O=C(c1ccc(Cl)c(F)c1F)N1CCCC1 | 5% | -2% | 20µM* | -8 | -3 | 12%
O=c1c2c3c(sc2ncn1/N=C/c1ccc([N+](=O)[O-])o1)CCCC3 | 150% | -1% | -16% | 30 | 20 | 0.2µM*
COc1ccc(Nc2nc(OC)nc(N3CCOCC3)n2)cc1 | x | -1% | x | x | x | 3%
Cc1cccc(C(=O)N2CCc3cc(CNS(=O)(=O)c4ccc(F)c(Cl)c4)ccc32)c1 | 12%[46 µM] | x | x | x | x | x
O=C(COC(=O)CCC(=O)c1ccc(F)cc1)Nc1ccc(N2CCOCC2)cc1 | 0% | 10% | 18µM* | -4 | -3 | -10%
Cc1ccc(NC(=O)CSc2nc(=O)n(CCN3CCOCC3)c3c2CCC3)c(C)c1 | -14%[46 µM] | x | x | x | x | x
C(=N\n1cnnc1)/c1cccc(Oc2ccccc2)c1 | -6% | 1% | -1% | 30 | 1 | 6%
CCCCOc1cc(C[C@@H]2CNC(=O)N2)ccc1OC | x | 1% | -1% | x | -8 | -7%
CN(C)N1C(=O)CC(N2CCCC2)C1=O (centres undefined) | x | -3% | x | x | x | 22µM*

Source: PubChem BioAssay
